Laboratory results reported in PubChem BioAssay.
“And” between values parts separate entries of the source, which are not always exact repeats. Equal values may be shown once. A number with no mark means an inactive call. The source made the active and inactive calls.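 The calls were made as follows, unless noted: active = mean inhibition over 43.08%, the solvent-only control mean plus 3 SD; inactive = the rest.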

target: Nuclear receptor coactivator 3 (Homo sapiens) (UniProt Q9Y6Q9); test: NCOA3 GAL4-fusion reporter inhibition – cell-based, luminescence, quadruplicate, confirmation (AID 588792); conditions: HEK293 GAL4-SRC3 luciferase reporter, at 3.6 µM, stronger effect = higher value;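 also: 0% = DMSO treated cells and 100% = gossypol at 36 µM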
Sequence (Q9Y6Q9 whole entry, looked up, the tested form may be a part): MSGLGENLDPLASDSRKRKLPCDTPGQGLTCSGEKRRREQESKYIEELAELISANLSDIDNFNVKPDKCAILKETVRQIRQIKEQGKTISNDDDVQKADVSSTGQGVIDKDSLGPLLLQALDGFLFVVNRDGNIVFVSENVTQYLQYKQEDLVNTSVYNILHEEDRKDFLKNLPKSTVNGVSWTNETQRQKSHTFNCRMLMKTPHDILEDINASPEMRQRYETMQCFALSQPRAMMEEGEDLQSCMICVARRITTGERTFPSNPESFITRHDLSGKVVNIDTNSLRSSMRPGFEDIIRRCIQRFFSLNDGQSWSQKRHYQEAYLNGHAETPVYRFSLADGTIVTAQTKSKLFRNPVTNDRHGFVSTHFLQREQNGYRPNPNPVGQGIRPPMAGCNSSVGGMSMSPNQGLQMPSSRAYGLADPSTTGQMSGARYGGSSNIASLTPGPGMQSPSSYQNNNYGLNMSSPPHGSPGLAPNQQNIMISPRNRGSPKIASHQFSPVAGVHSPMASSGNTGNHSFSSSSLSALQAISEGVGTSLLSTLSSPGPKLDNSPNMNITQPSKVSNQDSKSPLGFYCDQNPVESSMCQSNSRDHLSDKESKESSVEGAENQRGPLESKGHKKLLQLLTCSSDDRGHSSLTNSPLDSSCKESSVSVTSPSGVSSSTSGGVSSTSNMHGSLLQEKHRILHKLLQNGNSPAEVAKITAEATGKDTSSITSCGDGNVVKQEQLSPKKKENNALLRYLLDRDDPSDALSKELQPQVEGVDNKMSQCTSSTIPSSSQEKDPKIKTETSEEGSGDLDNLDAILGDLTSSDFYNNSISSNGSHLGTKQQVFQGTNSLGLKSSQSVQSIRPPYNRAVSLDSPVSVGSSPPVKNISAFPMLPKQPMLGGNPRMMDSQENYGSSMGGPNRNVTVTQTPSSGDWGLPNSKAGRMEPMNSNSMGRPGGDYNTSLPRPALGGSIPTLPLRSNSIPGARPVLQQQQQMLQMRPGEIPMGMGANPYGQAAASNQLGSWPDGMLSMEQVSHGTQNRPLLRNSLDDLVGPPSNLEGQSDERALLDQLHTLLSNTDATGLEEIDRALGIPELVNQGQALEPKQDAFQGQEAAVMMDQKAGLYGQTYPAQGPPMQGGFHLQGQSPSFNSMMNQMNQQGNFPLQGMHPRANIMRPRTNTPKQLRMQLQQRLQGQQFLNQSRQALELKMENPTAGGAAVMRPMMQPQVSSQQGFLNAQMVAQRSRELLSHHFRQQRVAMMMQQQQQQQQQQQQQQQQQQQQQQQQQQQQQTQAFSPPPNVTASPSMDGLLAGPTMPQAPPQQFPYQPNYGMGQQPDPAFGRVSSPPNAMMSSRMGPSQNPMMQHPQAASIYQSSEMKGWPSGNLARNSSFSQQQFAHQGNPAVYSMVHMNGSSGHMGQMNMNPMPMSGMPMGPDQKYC

| Compound | inhibition |
| --- | --- |
| N#CC(c1ccc(Cl)cc1)c1ccc2c(C(F)(F)F)cc(C(F)(F)F)nc2n1 (stereo not given) | 62% (active) |
| O=C(Nc1nc(-c2ccc3ccccc3c2)cs1)C1CCN(S(=O)(=O)c2cccs2)CC1 | 8.55% |
| CCCc1c(C)nc2ccccc2c1SCCC#N | 29.6% |
| c1ccc(-c2noc(-c3ccc4c(c3)OCO4)n2)nc1 | 17.6% |
| COc1cccc(CNc2ncnc3ccc(-c4c(C)noc4C)cc23)c1 | 36.6% |
| COC(=O)c1ccc2nc(Nc3nc4ccc(F)cc4s3)sc2c1 | 21.2% |
| O=c1cccc2c1c1cc[nH]c3ccc(=O)n2c31 | 43% |
| COc1ccc(-c2c[n+]3c(n2-c2ccccc2)CCCCC3)cc1 | 43.4% (active) |
| CCN(CC)S(=O)(=O)c1ccc(/C=C/C(=O)Nc2ccc(Br)cc2F)cc1 | 21.2% |
| COC(=O)c1cc2c(n1S(=O)(=O)c1ccc(C)cc1)C(=O)C(=O)c1[nH]cc(C(=O)OCc3ccccc3)c1-2 | 96.9% (active) |
| Cn1c2c(c(=O)n(C)c1=O)C(C(F)(F)F)(C(F)(F)F)N=C(C1CCCCC1)N2 | 11.5% |
| CCOc1ccc(-n2c(C)c(C(C)=O)c3cc(O)ccc32)cc1 | 59.7% (active) |
| c1ccc(-c2noc(-c3ccc4ccccc4c3)n2)nc1 | 43.7% (active) |
| Cc1cccc[n+]1CC(=O)/C=C1\N(C)c2ccccc2C1(C)C | 8.01% |
| O=C(Nc1ccc(Cn2cccn2)cc1)c1ccc(COc2cccc(Br)c2)cc1 | 1.93% |
| C(C#CCCCCCCCCC[n+]1ccccc1)#CCCCCCCCCC[n+]1ccccc1 | 58.9% (active) and 59.3% (active) |
| Cc1cc(C)c2c(N)c3ccccc3nc2n1 | 15.2% |
| CCCC(=O)NC(c1ccccc1OC)c1ccc2cccnc2c1O (stereo not given) | 61.1% (active) |
| O=C(C=P(c1ccccc1)(c1ccccc1)c1ccccc1)c1ccccc1-c1ccccc1C(=O)C=P(c1ccccc1)(c1ccccc1)c1ccccc1 | 60.6% (active) |
| O=[N+]([O-])c1ccc(Oc2ccc(F)cc2)c2ccncc12 | 46.8% (active) |

| Compound | inhibition |
| --- | --- |
| CN(CC1CCCO1)S(=O)(=O)c1ccc(C(=O)Nc2nc3cc4c(cc3s2)OCO4)cc1 (stereo not given) | 14.7% |
| CCc1ccc(-c2cc(C(F)(F)F)n3nc(C(=O)Nc4cnn(Cc5ccc(C)cc5)c4)cc3n2)s1 | 10.1% |
| Cc1ccc(C(=O)Nc2nc(-c3ccccn3)cs2)cc1S(=O)(=O)N1CCOCC1 | 17% |
| Cc1cccc(/C=N/Nc2ccc3ccccc3n2)c1 | 16.1% |
| C[n+]1c2n(c3ccccc31)N=C(c1ccc(Br)cc1)CS2 | 15.5% |
| O=[N+]([O-])c1cccc(C=NNc2ccc3ccccc3n2)c1O | -4.77% |
| OCCN1CCN(C(=S)c2ccc(-c3ccccc3)cc2)CC1 | 35.6% |
| c1cnc2ccc(-n3ccnc3)cc2c1 | 24.2% |
| O=C(Nc1nc(-c2ccc(S(=O)(=O)N3CCOCC3)cc2)cs1)c1ccccc1 | 0.95% |
| Cn1c(/C=C/c2ccc(Cl)cc2Cl)c([N+](=O)[O-])c(=O)n(C)c1=O | 62.2% (active) |
| C#CC[N+](C)(C)CCCCCCCCCC | 18.6% |
| Cc1ccc(C2CC(C(F)(F)F)n3nc(C(=O)NCc4c(C)nn(C)c4C)c(Cl)c3N2)cc1 (stereo not given) | 7.71% |
| Cc1nc2c(o1)C(=O)c1ccccc1C2=Nc1ccccc1 | 78.5% (active) |
| c1cncc(CNc2ncnc3ccc(-c4ccoc4)cc23)c1 | 75.2% (active) |
| Cc1ccc(-n2c(O)c(C=Nc3cc(C)on3)c3ccccc3c2=O)c(C)c1 | 52.8% (active) |
| Cc1cc(C(=O)NNc2ccc(F)cc2)no1 | 9% |
| Cn1c(=O)c2c(nc(NCc3ccco3)n2C/C=C/c2ccccc2)n(C)c1=O | 36.4% |
| CCC(=O)Oc1c(C(=O)CC)cc2c(C)cc(=O)oc2c1C | 15.1% |
| Cc1csc(CNc2ncnc3ccc(-c4ccoc4)cc23)c1 | 52.7% (active) |
| CCn1ccnc1CN(C)Cc1cn[nH]c1-c1ccc(OC)c(F)c1 | 36.8% |

system: transactivating tegument protein VP16 (Human herpesvirus 1), Gal4-VP16 luciferase reporter; test: repression of VP16-driven luciferase reporter – cell-based, luminescence, high throughput, counter-screen for SRC3 inhibitor project (AID 588794; in the data active = inhibition above about 30%); conditions: mammalian cells, at 3.6 µM, stronger effect = higher value

| Compound | inhibition |
| --- | --- |
| N#CC(c1ccc(Cl)cc1)c1ccc2c(C(F)(F)F)cc(C(F)(F)F)nc2n1 (stereo not given) | 85.7% (active) |
| O=C(Nc1nc(-c2ccc3ccccc3c2)cs1)C1CCN(S(=O)(=O)c2cccs2)CC1 | 32.2% (active) |
| CCCc1c(C)nc2ccccc2c1SCCC#N | 29% |
| c1ccc(-c2noc(-c3ccc4c(c3)OCO4)n2)nc1 | 7.86% |
| COc1cccc(CNc2ncnc3ccc(-c4c(C)noc4C)cc23)c1 | 1.06% |
| COC(=O)c1ccc2nc(Nc3nc4ccc(F)cc4s3)sc2c1 | 3.83% |
| O=c1cccc2c1c1cc[nH]c3ccc(=O)n2c31 | 32.9% (active) |
| COc1ccc(-c2c[n+]3c(n2-c2ccccc2)CCCCC3)cc1 | 39.6% (active) |
| CCN(CC)S(=O)(=O)c1ccc(/C=C/C(=O)Nc2ccc(Br)cc2F)cc1 | 40.3% (active) |
| COC(=O)c1cc2c(n1S(=O)(=O)c1ccc(C)cc1)C(=O)C(=O)c1[nH]cc(C(=O)OCc3ccccc3)c1-2 | 93.6% (active) |
| Cn1c2c(c(=O)n(C)c1=O)C(C(F)(F)F)(C(F)(F)F)N=C(C1CCCCC1)N2 | 20.6% |
| CCOc1ccc(-n2c(C)c(C(C)=O)c3cc(O)ccc32)cc1 | 51.2% (active) |
| c1ccc(-c2noc(-c3ccc4ccccc4c3)n2)nc1 | 19.2% |
| Cc1cccc[n+]1CC(=O)/C=C1\N(C)c2ccccc2C1(C)C | 20.6% |
| O=C(Nc1ccc(Cn2cccn2)cc1)c1ccc(COc2cccc(Br)c2)cc1 | 42.6% (active) |
| C(C#CCCCCCCCCC[n+]1ccccc1)#CCCCCCCCCC[n+]1ccccc1 | 70.3% (active) and 74.5% (active) |
| Cc1cc(C)c2c(N)c3ccccc3nc2n1 | 54.6% (active) |
| CCCC(=O)NC(c1ccccc1OC)c1ccc2cccnc2c1O (stereo not given) | 37.8% (active) |
| O=C(C=P(c1ccccc1)(c1ccccc1)c1ccccc1)c1ccccc1-c1ccccc1C(=O)C=P(c1ccccc1)(c1ccccc1)c1ccccc1 | 83.9% (active) |
| O=[N+]([O-])c1ccc(Oc2ccc(F)cc2)c2ccncc12 | 36% (active) |

| Compound | inhibition |
| --- | --- |
| CN(CC1CCCO1)S(=O)(=O)c1ccc(C(=O)Nc2nc3cc4c(cc3s2)OCO4)cc1 (stereo not given) | 39.8% (active) |
| CCc1ccc(-c2cc(C(F)(F)F)n3nc(C(=O)Nc4cnn(Cc5ccc(C)cc5)c4)cc3n2)s1 | 9.55% |
| Cc1ccc(C(=O)Nc2nc(-c3ccccn3)cs2)cc1S(=O)(=O)N1CCOCC1 | 29% |
| Cc1cccc(/C=N/Nc2ccc3ccccc3n2)c1 | -21.2% |
| C[n+]1c2n(c3ccccc31)N=C(c1ccc(Br)cc1)CS2 | 24.7% |
| O=[N+]([O-])c1cccc(C=NNc2ccc3ccccc3n2)c1O | -23.2% |
| OCCN1CCN(C(=S)c2ccc(-c3ccccc3)cc2)CC1 | 4.96% |
| c1cnc2ccc(-n3ccnc3)cc2c1 | 23.8% |
| O=C(Nc1nc(-c2ccc(S(=O)(=O)N3CCOCC3)cc2)cs1)c1ccccc1 | 19% |
| Cn1c(/C=C/c2ccc(Cl)cc2Cl)c([N+](=O)[O-])c(=O)n(C)c1=O | 51.5% (active) |
| C#CC[N+](C)(C)CCCCCCCCCC | 23.2% |
| Cc1ccc(C2CC(C(F)(F)F)n3nc(C(=O)NCc4c(C)nn(C)c4C)c(Cl)c3N2)cc1 (stereo not given) | 15.1% |
| Cc1nc2c(o1)C(=O)c1ccccc1C2=Nc1ccccc1 | 94.3% (active) |
| c1cncc(CNc2ncnc3ccc(-c4ccoc4)cc23)c1 | 42.8% (active) |
| Cc1ccc(-n2c(O)c(C=Nc3cc(C)on3)c3ccccc3c2=O)c(C)c1 | 39.9% (active) |
| Cc1cc(C(=O)NNc2ccc(F)cc2)no1 | 7.33% |
| Cn1c(=O)c2c(nc(NCc3ccco3)n2C/C=C/c2ccccc2)n(C)c1=O | 44% (active) |
| CCC(=O)Oc1c(C(=O)CC)cc2c(C)cc(=O)oc2c1C | 17.6% |
| Cc1csc(CNc2ncnc3ccc(-c4ccoc4)cc23)c1 | 47.6% (active) |
| CCn1ccnc1CN(C)Cc1cn[nH]c1-c1ccc(OC)c(F)c1 | 26.1% |
